Data reported in the supplement of paper PMC7156485.
Values without a mark were called inactive.
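Also: TDF is a line of transformed human dermal fibroblasts of mesenchymal origin.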

These compounds were tested on TDF (assay: H1.0 immunofluorescence intensity relative to DMSO (% of DMSO); higher = stronger H1.0 induction, active = 120 or more). Conditions: concentration: 10 µM; 24 h.
Procedure, shortened: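 For HCC1569 and TDF cells, compounds at 10 µM were applied for 24 h at 37 °C in triplicate in 384-well plates. Cells were fixed in 3.7% formaldehyde, stained for H1.0 and with DAPI, and imaged at ×10 over six fields per well. The endpoint, H1.0 nuclear intensity or cell number, is shown as percent of the plate control using the median of replicates. Positional effects were smoothed for HCC1569 only.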
For `Cl.NNC(N)=O` [Semicarbazide hydrochloride], the H1.0 immunofluorescence intensity was 89. With `Cc1ccc2c(c1)C1(CCN(CCc3nc(-c4ccccc4)oc3C)CC1)OC(=O)N2` the H1.0 immunofluorescence intensity was 107. `CN1CC(C(=O)NC2(C)OC3(O)C4CCCN4C(=O)C(Cc4ccccc4)N3C2=O)CC2c3cccc4[nH]cc(c34)CC21.CS(=O)(=O)O` (stereo unspecified) [Dihydroergotamine methanesulfonate] gave an H1.0 immunofluorescence intensity of 90.1. Compound `CCC1(c2ccc(N)cc2)CCC(=O)NC1=O` (racemic) [DL-Aminoglutethimide] has an H1.0 immunofluorescence intensity of 93.1. `Cn1ncnc1COc1nn2c(-c3c(F)cccc3F)nnc2cc1C1CCC1` was tested, and the H1.0 immunofluorescence intensity was 93.6. With `CC1=NN=C(c2ccc(N)cc2)c2cc3c(cc2C1)OCO3.Cl` the H1.0 immunofluorescence intensity was 106. Compound `Cl.Oc1ccc2c3c1OC1C(O)CCC4(O)C(C2)N(CC2CCC2)CCC314` (stereo unspecified) [Nalbuphine hydrochloride] has an H1.0 immunofluorescence intensity of 92.6. Compound `CC(N)Cc1c[nH]c2ccc(O)cc12.O=C(O)C=CC(=O)O` (stereo not drawn) [alpha-Methyl-5-hydroxytryptamine maleate] has an H1.0 immunofluorescence intensity of 90.3. `CC(C(O)CCC(C)(C)O)C1CCC2(O)C3=CC(=O)C4CC(O)C(O)CC4(C)C3CCC12C` (stereo unspecified) [Ecdysone] gave an H1.0 immunofluorescence intensity of 90.8. With `O.O=P1(N(CCCl)CCCl)NCCCO1` (stereo unspecified) [Cyclophosphamide monohydrate] the H1.0 immunofluorescence intensity was 116. For `CC12Cc3cn[nH]c3CC1CCC1C2CCC2(C)C1CCC2(C)O` (stereo unspecified) [Stanozolol], the H1.0 immunofluorescence intensity was 97.2. In the case of `Fc1cc(F)c2c(c1)C1C=CCC1C(c1cccnc1)N2` (stereo unspecified), the H1.0 immunofluorescence intensity is reported as 126 (active). For `CCN1CC2(C)CCC(O)C34C5CC6C(OC)CC(O)(C(CC23)C14)C5C6O` (stereo unspecified) [Karakoline], the H1.0 immunofluorescence intensity was 96.4. `Cl.O=C1CC2OCC=C3CN4CCC56c7ccccc7N1C5C2C3CC46` (stereo unspecified) was tested, and the H1.0 immunofluorescence intensity was 94.3. `CCOP(=O)(OCC)C(C)NC(=O)N(CCCl)N=O` (stereo unspecified) gave an H1.0 immunofluorescence intensity of 102. `C=CCN1CCC23c4c5ccc(O)c4OC2C(=O)CCC3(O)C1C5.Cl` (stereo unspecified) [Naloxone hydrochloride] showed an H1.0 immunofluorescence intensity of 97.1. With `O=S1(=O)N(CCN2CC=C(c3c[nH]c4cc(F)ccc34)CC2)c2cccc3c2N1CCC3` the H1.0 immunofluorescence intensity was 95.4. Compound `CC(=O)c1c(O)c(C)c(O)c(Cc2c(O)c3c(c(C(=O)C=Cc4ccccc4)c2O)OC(C)(C)C=C3)c1O` [Rottlerin] has an H1.0 immunofluorescence intensity of 109. Work on `CC(O)C(C)OC(=O)C1CC2c3cccc4c3c(cn4C(C)C)CC2N(C)C1.O=C(O)C=CC(=O)O` (stereo unspecified) [LY-53,857 maleate] yielded an H1.0 immunofluorescence intensity of 96.5. `CC(C)(C)NCC(O)c1cc(Cl)c(N)c(Cl)c1` (stereo unspecified) [Clenbuterol] was tested, and the H1.0 immunofluorescence intensity was 95.2. In the case of `O=C(O)C1C2CCC(O2)C1C(=O)O` (stereo unspecified) [Endothall], the H1.0 immunofluorescence intensity is reported as 108. In the case of `CC1CC2CCC(O2)C(C)C(=O)OC(C)CC2CCC(O2)C(C)C(=O)OC(C)CC2CCC(O2)C(C)C(=O)OC(C)CC2CCC(O2)C(C)C(=O)O1` (stereo unspecified) [Nonactin], the H1.0 immunofluorescence intensity is reported as 118. `Cl.Cl.Clc1cccc(N2CCNCC2)c1` [1-(3-Chlorophenyl)piperazine dihydrochloride] gave an H1.0 immunofluorescence intensity of 105. In the case of `COCC1OC(=O)c2coc3c2C1(C)C1=C(C3=O)C2CCC(=O)C2(C)CC1OC(C)=O` (stereo unspecified) [Wortmannin from Penicillium funiculosum], the H1.0 immunofluorescence intensity is reported as 89.5. `NC1(C(=O)O)CCC(C(=O)O)C1` (mixture of isomers) was tested, and the H1.0 immunofluorescence intensity was 96.5. For `O=[N+]([O-])C=Cc1ccc2c(c1)OCO2` [Syk Inhibitor III], the H1.0 immunofluorescence intensity was 122 (active). `Cl.c1ccc2c(N3CCNCC3)cccc2c1` [1-(1-Naphthyl)piperazine hydrochloride] was tested, and the H1.0 immunofluorescence intensity was 105. For `CC1OC(OC2CC(O)C3(CO)C4C(O)CC5(C)C(C6=CC(=O)OC6)CCC5(O)C4CCC3(O)C2)C(O)C(O)C1O` (stereo unspecified) [Ouabain], the H1.0 immunofluorescence intensity was 125 (active). In the case of `COc1cc2c(cc1OC)[C@H]1CC(=O)[C@H](CC(C)C)CN1CC2`, the H1.0 immunofluorescence intensity is reported as 88. With `Cl.FC(F)(F)c1cccc(C2=CCN(CCc3ccc4ccccc4c3)CC2)c1` the H1.0 immunofluorescence intensity was 96.3. `Cl.Cl.Cn1cnc(CCN)c1` [1-Methylhistamine dihydrochloride] gave an H1.0 immunofluorescence intensity of 86.4.
